Compound activity: PubChem BioAssay, several laboratories
Kir21 inh = inhibitors of mouse Kir2.1 inward-rectifier potassium channel. HEK293-Kir2.1, FluxOR thallium flux fluorescence; stronger effect = lower value. B-score at 10 µM. 310,000 compounds, 0.85% hits. AID 1672;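 active = fluorescence ratio B-score at or below minus 3 SD of library scores, with starting-brightness B-score within 2 SD, cut at about -4.2 in these data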;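 note: channel flux triggered by added potassium and thallium sulfate stimulus; B-score of peak minus minimum fluorescence over baseline after thallium stimulus; more negative B-score means stronger Kir2.1 block with less thallium influx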
ANO1 activ = mouse TMEM16A channel activation, primary screen; Q8BHY3; HEK293 TMEM16A/YFP-H148Q/I152L, iodide quench fluorescence; stronger effect = lower value; B-score at 10 µM; 340,000 compounds, 0.3% hits;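 active = fluorescence-ratio B-score plate-corrected deviation score at least 3 library SD below zero, with starting fluorescence score within 5 deviations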;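 note: channel opened by trigger with iodide after compound preincubation; score built on the fluorescence ratio of max minus min over baseline; more negative score means more quench and so TMEM16A activation or potentiation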
CHT PAM = allosteric activators of human choline transporter CHT; B-score at 10 µM; CHT-expressing cells, membrane potential dye, choline EC20; stronger effect = higher value; LV-AA mutant CHT in HEK293 cells; Q9GZV3; 310,000 compounds, 0.49% hits;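 active = initial fluorescence not abnormally high and integrated response B-score, plate-corrected, over 3 SD above library mean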
Target sequence (Q9GZV3 whole entry, looked up): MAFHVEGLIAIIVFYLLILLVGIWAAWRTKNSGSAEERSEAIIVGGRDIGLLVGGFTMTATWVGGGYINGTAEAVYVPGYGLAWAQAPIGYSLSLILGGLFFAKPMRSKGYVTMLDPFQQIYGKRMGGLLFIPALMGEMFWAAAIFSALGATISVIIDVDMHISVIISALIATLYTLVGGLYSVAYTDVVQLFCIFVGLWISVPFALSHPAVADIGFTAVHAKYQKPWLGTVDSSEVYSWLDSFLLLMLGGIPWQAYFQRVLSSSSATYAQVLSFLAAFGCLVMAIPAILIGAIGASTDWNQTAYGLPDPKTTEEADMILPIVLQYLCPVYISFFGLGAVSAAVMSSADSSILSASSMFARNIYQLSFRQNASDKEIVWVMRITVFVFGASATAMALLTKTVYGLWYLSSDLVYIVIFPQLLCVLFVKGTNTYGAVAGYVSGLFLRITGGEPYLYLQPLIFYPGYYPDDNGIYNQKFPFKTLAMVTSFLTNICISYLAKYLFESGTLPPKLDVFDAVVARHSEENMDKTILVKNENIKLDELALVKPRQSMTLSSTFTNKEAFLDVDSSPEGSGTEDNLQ
Rce1 inh = inhibitors of yeast Ras-converting enzyme; yeast membranes, quenched prenylated peptide cleavage fluorescence; calls only; 290,000 compounds, 0.27% hits; AID 2563;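 active = fall in fluorescence gain of 50% or more versus controls, with final raw signal at or below 3038400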;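 note: plate controls were neutral control wells for no effect and wells lacking membranes for full effect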
CHT inh = inhibitors of human choline transporter CHT | Q9GZV3 | CHT-expressing cells, membrane potential dye, choline response; stronger effect = lower value | B-score at 10 µM | 310,000 compounds, 0.86% hits | AID 488975;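 active = B-score over 3 SD under the library average, and starting fluorescence ratio not unusually high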;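 note: choline stimulus applied at its EC90 after an EC20 pre-addition; B-score computed on integrated fluorescence ratio after choline addition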
TMEM16A inh = mouse TMEM16A channel inhibition, primary screen | Q8BHY3 | HEK293 TMEM16A/YFP iodide influx fluorescence, ionomycin | normalized B-score (activity score, 25-100; higher = stronger inhibition) at 10 µM | 310,000 compounds, 1.2% hits;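 active = ratio plate-corrected score three or more library SD toward inhibition, starting fluorescence score within five deviations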;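 note: score derived from kinetic fluorescence span divided by baseline fluorescence per well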
TMEM16A reconf = re-confirmation of mouse TMEM16A chloride channel inhibitors; shares compounds with TMEM16A inh; HEK293 TMEM16A/YFP-H148Q, iodide quench fluorescence; ionomycin added to raise cell calcium; inhibition, % at 10 µM; 2,300 compounds, 39% hits; AID 652189;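 active = mean duplicate percent inhibition, scaled so buffer wells are 0 and the reference blocker 100, over three buffer SD above buffer mean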
TMEM16A Ca cntr = counter-screen for TMEM16A inhibitors: effect on calcium mobilization; shares compounds with TMEM16A inh; TMEM16A/YFP HEK293, Fluo4 calcium mobilization; calcium response (% of ionomycin), % at 10 µM; 2,300 compounds, 2% hits; AID 652231;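 active = duplicate-averaged calcium signal over 20% of the ionomycin maximum, relative to buffer baseline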;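 note: each well's signal is peak minus trough fluorescence divided by its pre-addition baseline; 0% = buffer wells and 100% = ionomycin wells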
Parental YFP cnt = acts in parental YFP-HEK293 cells lacking TMEM16A, counter-screen | shares compounds with TMEM16A inh | iodide YFP quench, ionomycin | YFP ratio F(max-min)/F0 at 10 µM | 2,300 tested, under 10 active | AID 652233;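 active = yellow fluorescent protein signal ratio exceeding the buffer control mean by over 5 SD of those controls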;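 note: ratio is mean of duplicate wells from kinetic YFP trace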
ClC-1 inh = rat ClC-1 inhibition, TMEM16A specificity screen | AID 652236 | ratio percent, % at 10 µM | 2,300 tested, under 10 active | shares compounds with TMEM16A inh | CHO ClC-1-YFP, iodide influx fluorescence quench; iodide control reads 0, buffer control 100;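 active = duplicate-mean ratio percent above the mean of iodide-only control wells, which defines zero, plus 5 of their SD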;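 note: higher percent means stronger block of ClC-1 iodide influx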
Active calls of the source: *; i = inactive; x = no result given. Compounds with a hit are over-represented: about 3.2% of the library has one in this group of screens.

SMILES	Kir21 inh	ANO1 activ	CHT PAM	Rce1 inh	CHT inh	TMEM16A inh	TMEM16A reconf	TMEM16A Ca cntr	Parental YFP cnt	ClC-1 inh
Cc1ccc(NS(=O)(=O)c2ccc(C(=O)N3CC(C)CC(C)C3)cc2)cc1 (configuration not stated)	1.3	-17*	10*	i	i	100*	80%*	40%*	-1.1	-7
Cc1cccc(-c2ncc(CN3CCN(C4CCCC4)C(CCO)C3)cn2)c1 (configuration not stated)	0	i	i	i	i	i	x	x	x	x
COc1ccc(N(C(=O)c2snc(C(N)=O)c2N)C(C(=O)NC2CCCC2)c2cc(OC)ccc2OC)cc1 (configuration not stated)	-2.3	i	i	i	i	i	x	x	x	x
CCn1c(C)cc(C)c(C#N)c1=O	-0.05	i	i	i	i	i	x	x	x	x
C=CCn1c(SCC(=O)NC(C)(C)C)nnc1-c1ccccc1O	0.26	i	i	i	i	100*	i	i	-0.79	-6
O=C(O)c1ccc(N=Nc2c(O)[nH]c3ccc(Br)cc23)cc1	-3.2	i	i	i	i	i	17%*	i	-0.77	-8
CCc1ccc(CN2CCN(C(=O)c3cccc(OC)c3OC)CC2)cc1	-0.25	i	i	i	i	25*	i	i	-0.97	1
COc1cccc(/C=N\NC(=O)c2ccc(Cn3cc(Br)c([N+](=O)[O-])n3)o2)c1O	-0.6	i	i	i	i	i	x	x	x	x
Cc1ccc(NC(=O)COc2coc(CN3CCN(Cc4ccccc4)CC3)cc2=O)cc1	-0.88	i	i	i	i	25*	i	i	-0.99	-10
Cc1[nH]c(C)c(S(=O)(=O)N2c3ccccc3CC2C)c1C(=O)N1CCCCC1 (configuration not stated)	-0.14	i	i	i	i	i	x	x	x	x
COc1ccc(C(=O)C[n+]2cccc3cc(OC)ccc32)cc1	-1.5	i	i	i	i	i	x	x	x	x
Cc1ccc(CNc2nc(C)nc3sc4c(c23)CCC4)cc1	0.18	i	i	i	i	i	x	x	x	x
Cc1cc(C)nc(/N=C(\N)Nc2ccc(OCCC(C)C)cc2)n1	-3.2	i	i	i	i	100*	29%*	56%*	-1.2	-17
COc1ccc(/C=N/NC(=O)c2cccnc2)cc1COc1ccc([N+](=O)[O-])c(C)c1	0.09	i	i	i	i	25*	22%*	i	-1	-16
O=C(Nc1ccncc1)c1ccc(Cl)c(S(=O)(=O)N2CCCCC2)c1	-1.5	i	i	i	i	25*	i	i	-1	-20
CCOc1cc(/C=N/O)ccc1OCc1ccc(F)cc1	-0.79	i	i	i	i	i	x	x	x	x
Cc1cccc(S(=O)(=O)C(C#N)c2nc3ccccc3nc2N2CC(C)OC(C)C2)c1 (configuration not stated)	1.4	i	i	i	i	25*	18%*	i	-0.87	-17
Cc1nnc(NC(=O)C2CSC3(C)CCC(=O)N23)s1 (configuration not stated)	2	i	i	i	i	i	x	x	x	x
COc1ccc(-c2nc3c(-c4ccc(F)cc4)cnn3cc2C)cc1F	1.2	i	i	i	i	i	x	x	x	x
CC(=O)Nc1ccc(S(=O)(=O)Nc2nnc(Cc3ccc(Cl)cc3)s2)cc1	3.8	i	i	x	i	i	x	x	x	x
CC1=CC(C)(C)Nc2ccc(OS(=O)(=O)c3ccc(C)cc3)cc21	-0.81	i	i	i	i	i	x	x	x	x
COCc1c(C(=O)OCC(=O)c2c(N)n(CC(C)C)c(=O)n(C)c2=O)oc2ccccc12	0.02	i	i	i	i	25*	i	i	-1.2	-12
O=C(COC(=O)c1cccc(O)c1)Nc1ccc(N2CCOCC2)cc1	x	i	x	x	x	x	x	x	x	x
O=C(CSc1ccc(F)cc1)N1CCC(c2nc3ccccc3s2)CC1	-0.45	i	i	i	i	100*	29%*	i	-1.2	-6
O=C(Nc1ccc(Cl)c(Cl)c1)Nc1ccccc1O	0.44	i	i	x	i	100*	22%*	i	-1.1	-20
SMILES	Kir21 inh	ANO1 activ	CHT PAM	Rce1 inh	CHT inh	TMEM16A inh	TMEM16A reconf	TMEM16A Ca cntr	Parental YFP cnt	ClC-1 inh
O=C(CSc1ncccn1)N1CCCc2ccccc21	2.1	i	i	i	i	i	x	x	x	x
Cc1ccc(/C=N/N=C2/NC(=O)C(CC(=O)N3CCOCC3)S2)cc1 (configuration not stated)	-0.3	i	i	i	i	i	x	x	x	x
Cc1oc(-c2ccc(Cl)cc2)nc1CN1CCCC(C(=O)N2CCN(C(=O)c3ccco3)CC2)C1 (configuration not stated)	0.63	i	i	i	i	25*	18%*	i	-0.98	-8
O=C(O)c1ccc2c(=O)n(Cc3ccccc3)c(SCc3ccc([N+](=O)[O-])cc3)nc2c1	-0.55	i	i	i	i	25*	19%*	i	-1.1	-4
COc1cccc(CNCCc2c[nH]c3ccccc23)c1OCc1ccccc1	-9.5*	i	i	i	i	25*	54%*	i	-0.85	-18
NC(=O)c1ccc(NC(=O)c2cccc3c2OCCCO3)cc1	0.34	i	i	x	i	i	x	x	x	x
CCOC(=O)c1cc2c(nc1N)CC(C)(CC)OC2 (configuration not stated)	1.9	i	i	i	i	i	i	i	-1.2	-8
Cc1ccccc1N=C/C=C1\N(C)c2ccccc2C1(C)C	-2.9	i	i	i	i	i	x	x	x	x
Cc1ccc(OCCCN2C(=O)C(=O)c3cc(C)ccc32)cc1	0.49	i	i	i	i	i	x	x	x	x
Oc1ccc(-c2[nH]ncc2-c2ccc(Cl)cc2)c(O)c1	-0.02	i	i	i	i	25*	i	i	-1.4	-3
COc1ccc(CN(C)C(=O)C(Cc2ccccc2)NC(=O)c2ccccc2)cc1F (configuration not stated)	x	i	x	x	x	x	x	x	x	x
